Compound activity: PubChem, several laboratories
The list is not random: actives were taken first. Their share in the collection is about 2.3%.
Mcl1 Bid PPI: Mcl-1/Bid binding inhibitors, primary screen, biochemical, TR-FRET, 1536-well; AID 1021, 2008; TR-FRET Mcl-1/Bid-Dy647 peptide binding; Induced myeloid leukemia cell differentiation protein Mcl-1 (Homo sapiens), Q07820; 220,000 compounds, 0.97% hits; inhibition, % at 21.7 µM;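 active means compounds that cut the binding signal by more than half at the single screening dose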;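 further: His-tagged Mcl-1 with europium anti-His antibody binding Bid BH3 peptide; 0% = Mcl-1 plus peptide wells and 100% = peptide-only wells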
Target sequence (Q07820 whole entry, looked up): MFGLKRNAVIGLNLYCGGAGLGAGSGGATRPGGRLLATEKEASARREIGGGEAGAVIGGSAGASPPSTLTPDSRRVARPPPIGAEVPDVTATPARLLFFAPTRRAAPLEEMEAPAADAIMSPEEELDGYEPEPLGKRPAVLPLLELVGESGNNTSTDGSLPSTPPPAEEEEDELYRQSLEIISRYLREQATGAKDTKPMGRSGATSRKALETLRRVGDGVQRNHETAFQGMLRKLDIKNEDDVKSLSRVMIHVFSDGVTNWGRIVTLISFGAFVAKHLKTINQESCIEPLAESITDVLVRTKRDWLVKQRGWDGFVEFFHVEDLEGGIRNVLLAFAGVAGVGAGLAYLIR
Mcl-1 Bim block: inhibitors of Bim peptide binding to Mcl-1, primary screen, biochemical, bead-based flow cytometry, multiplex | 190,000 compounds, 0.1% hits | inhibition, % at 10 µM | Bim peptide-Mcl-1 binding | AID 1009, 2008; in the data active means inhibition above about 40%;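 further: 0% = no compound tracer wells and 100% = peptide blocker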
Bcl-xL primary: inhibitors of human Bcl-xL, primary screen, biochemical, fluorescence polarization, HTS; GST-Bcl-xL / FITC-Bim BH3 peptide fluorescence polarization; inhibition, % at 10.9 µM; 320,000 compounds, 0.7% hits; AID 2129, 2009;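 active means inhibition above the mean of all tested compounds plus 3 SD, cutoff set per campaign, cut at about 30% in these data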;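 further: 0% = DMSO wells and 100% = unlabeled Bim-BH3 peptide competitor; inhibitors lower millipolarization by displacing the labeled peptide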
Target sequence (Q07817 whole entry, looked up): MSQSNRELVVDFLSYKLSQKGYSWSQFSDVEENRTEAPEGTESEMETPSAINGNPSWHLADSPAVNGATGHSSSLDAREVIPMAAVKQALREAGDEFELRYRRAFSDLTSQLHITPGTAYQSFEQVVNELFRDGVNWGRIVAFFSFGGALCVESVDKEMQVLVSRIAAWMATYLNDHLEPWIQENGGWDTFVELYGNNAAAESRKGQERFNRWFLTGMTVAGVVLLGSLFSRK
Mcl1-Noxa inh: Mcl-1/Noxa binding inhibitors, primary screen, biochemical, TR-FRET, 1536-well; TR-FRET Mcl-1/Noxa peptide binding, 2 h; inhibition, % at 21.7 µM; 220,000 compounds, 1.5% hits; AID 1022, 2008;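 active means compounds that cut the protein-peptide binding signal by more than 50% relative to plate controls in a single-dose test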;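 further: His-tagged Mcl-1 with rhodamine Noxa BH3 peptide and terbium anti-His antibody; 0% = Mcl-1 plus Noxa peptide wells and 100% = peptide-only wells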
GLD-1 RNA inh: GLD-1/TGE RNA complex disruptors, primary screen, biochemical, fluorescence polarization; purified GLD-1 + fluorescein TGE RNA; inhibition, % at 5.96 µM; 320,000 compounds, 0.44% hits; AID 2280, 2010;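 active means percent inhibition above a per-plate cutoff, the plate mean of test compounds plus 3 SD, cut at about 30% in these data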;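 further: 0% = DMSO wells with GLD-1 and probe and 100% = wells lacking GLD-1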
MCL1-BIM inh: inhibitors of MCL1 binding to BIM-BH3, primary screen, biochemical, fluorescence polarization; inhibition, % at 10.9 µM; 320,000 compounds, 0.68% hits; GST-MCL1 / FITC-Bim-BH3 fluorescence polarization;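 active means inhibition above the mean inhibition of all tested compounds plus 3 SD, set per campaign, cut at about 40% in these data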;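 further: 0% = DMSO wells and 100% = unlabeled Bim-BH3 peptide control; higher means more loss of mP so more displacement of Bim peptide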
* hit, by the source's call; . = no result shown.

SMILES | Mcl1 Bid PPI | Mcl-1 Bim block | Bcl-xL primary | Mcl1-Noxa inh | GLD-1 RNA inh | MCL1-BIM inh
CCOC(=O)c1ccc(NC(=O)c2ccccc2)cc1 | 12 | 0 | 2 | 13 | -5 | 3
O=C(N/N=C/c1ccncc1)c1cccs1 | . | . | 1 | . | -3 | 7
Cc1ccc(C2C(/C=C3/SC(=S)NC3=O)=C(c3cccs3)Oc3ccccc32)cc1 (stereo not drawn) | 2 | 4 | -9 | 90* | -5 | -22
Cn1c(=O)c2c(ncn2CC(=O)N2CCN(S(=O)(=O)c3ccccc3)CC2)n(C)c1=O | . | . | -8 | . | 6 | -7
Cc1[nH]c2ccccc2c1/C=N/Nc1ccc([N+](=O)[O-])cc1 | -55 | -20 | -12 | 75* | -30 | -61
Oc1c(/C=N/c2ccccn2)sc2ccccc12 | 49 | . | -22 | 76* | -26 | -42
CCOc1cc(C2c3c(oc4ccccc4c3=O)C(=O)N2c2nccs2)ccc1O (stereo not drawn) | 56* | . | -1 | -31 | -1 | 4
CCC(=O)Nc1ccc(NC(=S)NC(=O)/C=C/c2ccco2)cc1 | . | . | 3 | . | 4 | 20
O=C(Nc1ccc(Br)cc1)c1ccc(N2C(=O)C3CC=CCC3C2=O)cc1 (stereo not drawn) | -33 | 0 | 3 | 59* | 3 | 7
CCOc1nc(-c2ccccc2Cl)nc2ccccc12 | -10 | . | 2 | -12 | 5 | 0
Cc1ccc(-c2nn(C)c(=O)c3ccccc23)cc1CNC(=O)Cn1nc(-c2ccccc2)c2ccccc2c1=O | 77* | -31 | . | -23 | . | .
Oc1ccc(C2C=C(c3ccc(F)cc3)Nc3ncnn32)cc1 (stereo not drawn) | -20 | . | . | 41 | . | .
Cc1noc(NS(=O)(=O)c2ccc(NC(=O)CSc3nc4ccccc4s3)cc2)c1C | 9 | 2 | 12 | 64* | 6 | 10
COc1ccc(/C=N/Nc2nc3ccccc3s2)cc1O | 6 | 0 | . | 8 | . | .
Cc1cc(C)c(S(=O)(=O)Nc2cc(SCC(=O)O)c(O)c3ccccc23)cc1C | 29 | 0 | 19 | 82* | 12 | 27
C=CCc1ccc(OCCOCCOc2cccc3ccc(C)nc23)c(OC)c1 | 80* | 1 | 2 | 16 | 2 | 10
CC(=O)c1ccc(N2CCN(C(=S)NCCCN(C)C)CC2)cc1 | -45 | 0 | -3 | 18 | -2 | 5
COc1ccc(NC(=S)NC2CC3CCC(C2)N3Cc2ccco2)cc1 (stereo not drawn) | -84 | 0 | -4 | -3 | 1 | -3
COc1ccccc1CCc1nnc(CCC(=O)NC(C)Cc2cccnc2)o1 (stereo not drawn) | 83* | 0 | 6 | 9 | 6 | 12
Cc1ccccc1OCCSc1nc2ccccc2n1CCC(=O)O | . | . | 3 | . | -5 | 3
CCOC(=O)c1nnn(CC(=O)NC(=O)Nc2ccccc2)c1C(=O)OCC | -4 | -1 | 53* | -6 | 18 | 28
CCOC(=O)n1c(O)c(N=NC(N)=S)c2cc(C)ccc21 | -155 | . | 7 | -45 | 7 | 3
CC1CCCCN1C(=O)CSc1nnc(-c2ccccc2O)o1 (stereo not drawn) | . | . | 14 | . | 9 | 36
COc1ccc(C2=Nc3cccc4cccc(c34)N2)cc1 | -72 | 4 | 6 | 35 | 2 | 11
COC(=O)/C=C1/SC(=Nc2ccc(C)cc2C)NC1=O | 98* | 0 | 5 | 21 | 4 | 3
SMILES | Mcl1 Bid PPI | Mcl-1 Bim block | Bcl-xL primary | Mcl1-Noxa inh | GLD-1 RNA inh | MCL1-BIM inh
O=C(Nc1ccc(N2CCCC2)cc1)c1cccc(F)c1 | -35 | -1 | 10 | 67* | -3 | 4
COC(=O)CCC(=O)OC1(C)C(=O)C2=CN(Cc3ccc4c(c3)OCO4)C(c3ccc(OC)cc3)=CC2=C(Br)C1=O (stereo not drawn) | . | . | 12 | . | -1 | 6
Cc1ccc(CNC(=O)/C=C/c2ccc(Br)o2)cc1 | -2 | -10 | 1 | 38 | 0 | -3
O=C(Nc1nc2c(s1)CN(Cc1ccccc1)CC2)c1cccc(S(=O)(=O)N2CCc3ccccc32)c1 | -68 | 0 | 55* | -26 | 29 | 61*
O=C(COC(=O)Cn1cnc2ccccc2c1=O)Nc1ccccc1OC(F)F | . | . | . | . | 5 | .
Cc1cc(C)n2nc(C(=O)OCC(=O)Nc3ccc(F)cc3F)nc2n1 | . | . | -1 | . | 0 | 0
O=C(Nc1nnc2n1CCS2)c1ccc(Br)o1 | . | . | -2 | . | 3 | -2
COc1cccc2sc(/N=C/N(C)C)nc12 | 56* | . | -2 | 26 | 2 | 6
Nc1sc2c(c1C(=O)NC1CCS(=O)(=O)C1)CCC2 (stereo not drawn) | -49 | 1 | 32* | 36 | -3 | 26
O=C(NC1CCCc2c1cnn2-c1ccccc1F)c1ccccc1N1CCOCC1 (stereo not drawn) | . | . | 4 | . | 1 | 7
Cc1cccc(C)c1-n1cccc1/C=C1\SC(=S)N(c2cccc(C(=O)O)c2)C1=O | 52* | 16 | 14 | 51* | -14 | 1
Cc1ccc(S(=O)(=O)Nc2nc3ccccc3nc2Nc2cccc(S(=O)(=O)N3CCCC3)c2)cc1 | 9 | 0 | 37* | 28 | 14 | 35
COc1ccc(-c2cc(C(=O)Nc3cccnc3)c3ccccc3n2)cc1OC | . | . | 11 | . | -1 | 8
Cc1nccn1CC(O)COC1CCCCC1 (stereo not drawn) | 62* | 0 | 0 | 18 | -4 | -8
CC1(C)CC(=O)C/C(=N/NC(=O)COc2ccc(Cl)cc2Cl)C1 | -36 | . | 5 | -16 | 23 | 15
Nc1cccc(C2=Nc3cccc4cccc(c34)N2)c1 | 35 | -3 | 3 | 74* | 2 | 8
CCOc1ccc(C2C=C(c3ccc(F)cc3)Nc3ncnn32)cc1 (stereo not drawn) | -61 | 0 | 38* | -11 | 44* | 45*
CCOc1c(Nc2ccc(C(C)C)cc2)c(=O)c1=O | 20 | . | 4 | 4 | -3 | -1
